These results are taken from PubChem BioAssay (NCATS).

Assay [1] addresses Calcium and integrin-binding protein 1 (Homo sapiens) (UniProt Q99828). The assay is described as follows: Primary qHTS for Identification of Calcium Integrin Binding Protein 1 (CIB1) Competitor (AID 1508620).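 Also: GST tagged CIB1 binding a fluorescein labelled alphaIIb integrin peptide tracer; top concentration of the series differs between compounds.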 A digest of the protocol:
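CIB1-GST (1 uM final) and compound incubated 15 min at room temperature before adding FITC-alphaIIb peptide tracer (100 nM final). Competition for binding read by fluorescence polarization (ex 480, em 540) after another 15 min at room temperature.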
For orientation: In qHTS, concentration-response curves come from the screen itself.

The nature of assay [2]: Primary qHTS for inhibitors of nuclear receptor binding SET domain protein 2 (NSD2) in an isogenic RCH-ACV NSD2 p.E1099K mutant (9B) (AID 1645876). Also: nearly all actives have a fitted effect of over 70% in size. Also: potency is read from the fitted curve at half-maximal effect.
A short description of assay [3]: Primary qHTS for inhibitors of nuclear receptor binding SET domain protein 2 (NSD2) in an RCH-ACV wild type WT cells (2C) (AID 1645877). Also: nearly all actives have a fitted effect of over 70% in size. Also: potency is read from the fitted curve at half-maximal effect.

Records with an inconclusive call do not appear. Values without a mark were called inactive. The source made the active and inactive calls. Calls follow the shape of the dose curve; as a rule, active = well fitted curve in the direction sought with a large enough effect; inconclusive = small, poorly fitted or top-dose-only effect, or another doubt; inactive = no such curve, though single readings can be large; an effect the other way counts as inactive or inconclusive. Where a SMILES comes first, the peptide text is derived from it. The star is where a group is joined. βNA = c1ccc2cc(N*)ccc2c1; Cbz = O=C(OCc1ccccc1)*
% is scaled to controls: 0 for no effect and ±100 for the full control effect.

Chain of Calcium and integrin-binding protein 1 (Homo sapiens) (Q99828 whole entry, looked up): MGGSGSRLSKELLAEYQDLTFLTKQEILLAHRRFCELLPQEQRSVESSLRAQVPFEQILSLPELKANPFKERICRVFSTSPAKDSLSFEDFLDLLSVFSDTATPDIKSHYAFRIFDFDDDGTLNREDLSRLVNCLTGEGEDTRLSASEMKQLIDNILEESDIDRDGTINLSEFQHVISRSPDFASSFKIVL

`CC1CC(=O)C2C(O)(C1)CC(O)C13OC1c1c(O)cccc1C(=O)C23O` (stereo not drawn): the Potency result in assay [1] and in assay [2] was “inactive” throughout.

Turning to `CC(=O)NC(Cc1ccccc1)C(=O)NC(C(=O)O)C(C)C` (stereo not drawn) (Ac-Phe-Val-OH; configuration not given here), the Potency entry in assay [1], in assay [2] and in assay [3] was “inactive” in each case.

Take `CC1(C)CC[C@]2(C(=O)O)CC[C@]3(C)C(=CCC4[C@@]5(C)C[C@@H](O)[C@H](O)[C@](C)(CO)C5CC[C@]43C)[C@@H]2[C@@H]1O` (stereo partly drawn): the Potency result in assay [1], in assay [2] and in assay [3] was “inactive” throughout.

As to `CO[C@H]1c2cc(C(C)C)c(O)c(O)c2[C@@]23CCCC(C)(C)C2[C@@H]1OC3=O` (stereo partly drawn), the Potency result in assay [1] and in assay [2] was “inactive” in each case.

Regarding `COC1OC(OC)C(O)(CCC2(C)C(C)CCC3(C)C2CC(O)C(O)C32CO2)C1O` (stereo not drawn), the Potency entry in assay [1], in assay [2] and in assay [3] was “inactive” each time.

For `CC(C)C(O)(CO)CCO[C@@H]1O[C@H](CO[C@H]2OC[C@](O)(CO)[C@H]2O)[C@@H](O)[C@H](O)[C@H]1O` (stereo partly drawn), the Potency entry in assay [1], in assay [2] and in assay [3] was “inactive” throughout.

Take `CC(C)CC(NC(=O)OCc1ccccc1)C(=O)NC(CC(C)C)C(=O)NC(CCC(=O)O)C(=O)Nc1ccc2ccccc2c1` (stereo not drawn) (Cbz-Leu-Leu-Glu-βNA; configuration not given here): the Potency entry in assay [1], in assay [2] and in assay [3] was “inactive” each time.

Take `C=C1C(=O)OC[C@H]2C(C(=O)O)=CC3CC(C)(C)C[C@@]132` (stereo partly drawn): the Potency entry in assay [1], in assay [2] and in assay [3] was “inactive” each time.

As for `C[C@@H]1C(=O)O[C@H](C)[C@H]1C[C@@H](O)[C@](C)(O)[C@H]1CC[C@@]2(O)C3=CC(=O)[C@@H]4C[C@@H](O)[C@@H](O)C[C@]4(C)C3CC[C@]12C` (stereo partly drawn), the Potency entry in assay [1], in assay [2] and in assay [3] was “inactive” each time.

In the case of `C/C=C1/[C@H](O[C@@H]2O[C@H](CO)[C@@H](O)[C@H](O)[C@H]2O)OC=C2C(=O)O[C@@H]3C[C@@H](C(C)CO)[C@H](COC(=O)C[C@H]21)[C@H]3C` (stereo partly drawn), the Potency result in assay [1] and in assay [2] was “inactive” each time.

In the case of `CC(C)C1C(OC(=O)/C=C/c2ccccc2)CC2(C)OC2CCC2(C)OC2C1O` (stereo not drawn), the Potency result in assay [1], in assay [2] and in assay [3] was “inactive” in each case.

Turning to `C[C@@H]1O[C@@H](O[C@H]2[C@@H]3C=CO[C@@H](O[C@@H]4O[C@H](CO)[C@@H](O)[C@H](O)[C@H]4O)[C@@H]3[C@@]3(CO)O[C@@H]23)[C@H](O)[C@H](OC(=O)/C=C/c2ccc(O)cc2)[C@H]1OC(=O)/C=C/c1ccc(O)cc1`, the Potency result in assay [1], in assay [2] and in assay [3] was “inactive” each time.

For `COc1cc(/C=C/C(=O)O[C@H]2[C@H](O)[C@@H](CO)O[C@@]2(CO)O[C@H]2O[C@H](CO)[C@@H](O)[C@H](O)[C@H]2O)cc(OC)c1O`, the Potency result in assay [1], in assay [2] and in assay [3] was “inactive” each time.

For `O=C(/C=C/c1ccc(O)cc1)OCC1OC(O)C(OC2OC(CO)C(O)C(O)C2O)C(O)C1O` (stereo not drawn), the Potency entry in assay [1], in assay [2] and in assay [3] was “inactive” in each case.

Regarding `CC[C@H](C)[C@H](NC(=O)[C@H](Cc1ccc(O)cc1)NC(=O)[C@@H](N)C(C)C)C(=O)N[C@@H](Cc1cnc[nH]1)C(=O)N1CCC[C@H]1C(=O)N[C@@H](Cc1ccccc1)C(=O)O`, the activity change, negative = inhibition in assay [1] was 2.56% [at 12.4 µM]. The outcome in assay [2] is “inactive [at 4.96 µM]”. For the same compound, the activity change, negative = cell killing in assay [3] was 2.6% [at 4.96 µM].

With `C/C=C(\C)C(=O)OC[C@H]1O[C@@H](O[C@H]2[C@@H](O[C@H]3O[C@H](CO)[C@@H](O)[C@H](O)[C@H]3O[C@@H]3O[C@H](CO)[C@@H](O)[C@H](O)[C@H]3O)O[C@H](COC(=O)/C(C)=C/C)[C@@H](O)[C@@H]2O)[C@H](O)[C@@H](O)[C@@H]1O`, in assay [1], the Potency entry was “inactive”. Further, the activity change, negative = viability loss in assay [2] was -10.2% [at 9.23 µM]. Further, the activity change, negative = cell killing in assay [3] is -10.7% [at 9.23 µM].

`N#CC1C(=O)N=C(c2cc(Cl)ccc2O)C=C1c1cc(OCc2ccccc2)cc(OCc2ccccc2)c1` (stereo not drawn): the Potency entry in assay [1], in assay [2] and in assay [3] was “inactive” in each case.

As for `CC(=O)NC1CC(=O)C23C(=O)NC(Cc4c[nH]c5ccccc45)C2C(C)=C(C)C(O)C3/C=C/CC(C)/C=C(/C)C(O)C1O` (stereo not drawn), the Potency result in assay [1], in assay [2] and in assay [3] was “inactive” in each case.

In the case of `OC[C@@]1(O)CO[C@H](OC[C@H]2O[C@@H](OC(CCCCc3ccc(O)cc3)CCc3ccc(O)cc3)[C@H](O[C@H]3OC[C@](O)(CO)[C@H]3O)[C@@H](O)[C@@H]2O)[C@@H]1O` (stereo partly drawn), the Potency result in assay [1], in assay [2] and in assay [3] was “inactive” throughout.

`CC(=O)NC(C(=O)OC1CCC(C)(C)C2CC=C3C(=O)OCC3C12C)C(C)C` (stereo not drawn): the Potency result in assay [1] and in assay [2] was “inactive” each time.

Turning to `CCC(C)C(=O)OC[C@H]1O[C@H](O[C@H]2O[C@H](CO)[C@@H](O)[C@H](O)[C@H]2O)[C@H](O)[C@@H](O)[C@@H]1O` (stereo partly drawn), the Potency entry in assay [1], in assay [2] and in assay [3] was “inactive” in each case.

Regarding `CC(C)(O)C1OC1C1=CC(=O)C2(C)OC2C1O` (stereo not drawn), the Potency entry in assay [1] and in assay [2] was “inactive” in each case.

Turning to `CC/C=C/C=C/C1(C)OC(CC(CO)OC)=CC1=O` (stereo not drawn), the Potency entry in assay [1] and in assay [2] was “inactive” in each case.

Regarding `COC(=O)C1=CO[C@@H](O[C@@H]2O[C@H](CO)[C@@H](O)[C@H](O)[C@H]2O)[C@H]2[C@@H]1C=C[C@]21C=C([C@H](C)OC(=O)/C=C/c2ccc(O[C@@H]3O[C@H](CO)[C@@H](O)[C@H](O)[C@H]3O)cc2)C(=O)O1`, the Potency result in assay [1], in assay [2] and in assay [3] was “inactive” in each case.

Turning to `CC1(CO)CCCC2(C)C3COC(=O)C3=CC(O)C12` (stereo not drawn), the Potency result in assay [1], in assay [2] and in assay [3] was “inactive” throughout.

As to `Cc1occc(=O)c1O[C@@H]1O[C@H](CO)[C@@H](O)[C@H](O)[C@H]1O`, the Potency entry in assay [1], in assay [2] and in assay [3] was “inactive” throughout.

In the case of `O=C(O)C(Cc1ccccc1)NC(=O)C1CCCN1` (stereo not drawn) (H-Pro-Phe-OH; configuration not given here), the Potency result in assay [1], in assay [2] and in assay [3] was “inactive” in each case.

As to `CC(=O)OCC1OC(OC2COC(OC3COC(OC4C(OC5C(CO)OC(OC6CCC7(C)C(CCC8(C)C7CC=C7C9CC(C)(C)CCC9(C(=O)OC9OC(CO)C(O)C(O)C9OC9OCC(OC%10OCC(O)(CO)C%10O)C(O)C9O)C(O)CC78C)C6(C)C)C(O)C5O)OCC(O)C4O)C(O)C3O)C(O)C2O)C(OC(=O)/C=C/c2ccccc2)C(O)C1OC(C)=O` (stereo not drawn), the activity change, negative = inhibition in assay [1] is -1.97% [at 12.4 µM]. The Potency in assay [2] was 1.25 µM (active); in assay [3], 1.99 µM (active).

Regarding `COC(O)(CC(C)C)C1Oc2cc(C)[nH]c(=O)c2O1` (stereo not drawn), the Potency result in assay [1], in assay [2] and in assay [3] was “inactive” each time.

With `O=C1C(Cl)=C(N2CCOCC2)C(=O)N1c1ccc(Cl)c(Cl)c1`, the Potency result in assay [1] was “inactive”. For the same compound, the Potency was 7.96 µM (active) in assay [2] and 8.93 µM (active) in assay [3].

Consider `COC(=O)c1ccccc1O[C@@H]1O[C@H](CO[C@@H]2OC[C@@H](O)[C@H](O)[C@H]2O)[C@@H](O)[C@H](O)[C@H]1O`, for which the Potency entry in assay [1], in assay [2] and in assay [3] was “inactive” each time.

Regarding `CC(=O)OC[C@]12[C@H](OC(C)=O)[C@H](OC(=O)c3ccccc3)[C@@H]3[C@@H](OC(C)=O)[C@]1(OC3(C)C)[C@H](C)C[C@H](OC(=O)c1ccccc1)[C@@H]2OC(=O)c1ccccc1`, the Potency result in assay [1], in assay [2] and in assay [3] was “inactive” throughout.

On to `COc1cc(O)cc(C)c1C(=O)O[C@H]1[C@@H](O)[C@@H](n2ccc(=O)[nH]c2=O)O[C@@H]1CO`, for which the Potency result in assay [1], in assay [2] and in assay [3] was “inactive” each time.

In the case of `CC1=C2C(=O)C=C(CO)C2[C@H]2OC(=O)[C@H](C)[C@@H]2[C@@H](OC(=O)Cc2ccc(O)cc2)C1` (stereo partly drawn), the Potency result in assay [1], in assay [2] and in assay [3] was “inactive” in each case.

On to `Cc1c(NC(=O)N2CCOCC2)ccc2c1c1ccccc1n2C(C)C`, for which the Potency result in assay [1], in assay [2] and in assay [3] was “inactive” throughout.

Regarding `C/C=C(\C)C(=O)OCC1OC(OC2OC(CO)C(O)C(O)C2O)C(O)C(O)C1O` (stereo not drawn), the Potency result in assay [1], in assay [2] and in assay [3] was “inactive” each time.

Turning to `C[C@]12CC[C@@H]3c4ccc(O)cc4CC[C@H]3[C@@H]1C[C@@H](O[C@@H]1O[C@H](C(=O)O)[C@@H](O)[C@H](O)[C@H]1O)[C@@H]2O`, the Potency entry in assay [1], in assay [2] and in assay [3] was “inactive” each time.

For `CC(C)CC(=O)O[C@@H]1O[C@H](CO)[C@@H](O[C@H]2O[C@H](C)[C@@H](N[C@H]3C=C(CO)[C@@H](O[C@H]4O[C@H](CO)[C@@H](O[C@H]5O[C@H](CO)[C@@H](O[C@H]6O[C@H](CO)[C@@H](O)[C@H](O)[C@H]6O)[C@H](O)[C@H]5O)[C@H](O)[C@H]4O)[C@H](O)[C@H]3O)[C@H](O)[C@H]2O)[C@H](O)[C@H]1O`, the Potency entry in assay [1] was “inactive”. In addition, the activity change, negative = viability loss in assay [2] is 3.07% [at 9.23 µM]. In addition, in assay [3], the outcome is “inactive [at 9.23 µM]”.

Turning to `C/C(=C\CCC(C)C1CC(O)C2(C)C3CCC4C(C)(C)C(OC5OCC(O)C(O)C5O)CCC45CC35CC(O)C12C)C(=O)O` (stereo not drawn), the Potency result in assay [1], in assay [2] and in assay [3] was “inactive” in each case.

As for `C=C[C@H]1[C@H](O[C@@H]2O[C@H](CO)[C@@H](O)[C@H](O)[C@H]2O)OC=C(C(=O)OC)[C@H]1CC=O`, the Potency result in assay [1], in assay [2] and in assay [3] was “inactive” in each case.

In the case of `CCCO[C@@H]1O[C@H](CO)[C@@H](O)[C@H](O)[C@H]1O[C@@H]1OC[C@@H](O)[C@H](O)[C@H]1O`, the Potency entry in assay [1], in assay [2] and in assay [3] was “inactive” in each case.

On to `COc1ccc([C@H]2OC[C@H]3[C@@H]2CO[C@@H]3c2ccc(O[C@@H]3O[C@H](CO)C(O)[C@H](O)[C@H]3O)c(OC)c2)cc1OC` (stereo partly drawn), for which the Potency entry in assay [1], in assay [2] and in assay [3] was “inactive” in each case.

In the case of `CC1CCC2C(C(=O)O)=CC3(O)CC(C)(C)CC123` (stereo not drawn), the Potency result in assay [1], in assay [2] and in assay [3] was “inactive” in each case.
